The panel holds about 79,000 compounds, 15% with a hit somewhere; the sample as a whole holds those more often. A number with no mark means an inactive call. Active and inactive are the calls of the source. Rule as the data show it: active = growth inhibition above about 70%; inactive = the rest.
Legend:
[1] = NCI Yeast Anticancer Drug Screen. Data for the rad50 strain (AID 155);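 also: 0% = growth of vehicle-only cultures of the same strain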; conditions: S. cerevisiae rad50 strain growth inhibition, hits give high values
Summary of the method: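 Inhibition values express reduced yeast growth in compound-treated cultures relative to vehicle-treated controls.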

[2] = NCI Yeast Anticancer Drug Screen. Data for the mec2-1 strain (AID 157); conditions: S. cerevisiae mec2-1 strain, hits give high values
Summary of the method: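 Test agents were screened against the mec2-1 yeast strain, with defined DNA repair or cell cycle alteration. Growth was scored as inhibition against vehicle-only controls.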

[3] = NCI Yeast Anticancer Drug Screen. Data for the sgs1 mgt1 strain (AID 161);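 also: 0% = growth of cultures given vehicle only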; conditions: S. cerevisiae sgs1 mgt1 strain, hits give high values
Summary of the method: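 Read-out: growth inhibition vs vehicle controls. Cells: mutant yeast strain deficient in DNA damage repair.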

[4] = NCI Yeast Anticancer Drug Screen. Data for the cln2 rad14 strain (AID 165);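 also: 0% = growth equal to vehicle treated cultures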; conditions: S. cerevisiae cln2 rad14 strain, hits give high values
Summary of the method: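 Growth of compound-exposed yeast (cln2 rad14 genotype) measured and expressed as inhibition relative to vehicle.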

[5] = NCI Yeast Anticancer Drug Screen. Data for the bub3 strain (AID 167); conditions: S. cerevisiae bub3 mutant strain, hits give high values
Summary of the method: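 Steps: expose the mutant yeast strain to compound; grow alongside vehicle-treated cultures; measure growth; express inhibition against the vehicle cultures.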

[6] = NCI Yeast Anticancer Drug Screen. Data for the mlh1 rad18 strain (AID 175); conditions: S. cerevisiae mlh1 rad18 strain growth inhibition, hits give high values
Summary of the method: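 In this whole-cell yeast screen, a strain with altered DNA damage repair is challenged with compound, and its growth is measured against matched vehicle-treated controls.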

[7] = at 5.0 µM (retest, dose inferred, filed as 0.5)
[8] = at 50.0 µM (retest, dose inferred, filed as 5.0)

SMILES	growth inhibition [1, 7]	growth inhibition [1, 8]	growth inhibition ([1]; at 50.0 µM)	growth inhibition [2, 7]	growth inhibition [2, 8]	growth inhibition ([2]; at 50.0 µM)	growth inhibition [3, 7]	growth inhibition [3, 8]	growth inhibition ([3]; at 50.0 µM)	growth inhibition [4, 7]	growth inhibition [4, 8]	growth inhibition ([4]; at 50.0 µM)	growth inhibition [5, 7]	growth inhibition [5, 8]	growth inhibition ([5]; at 50.0 µM)	growth inhibition [6, 7]	growth inhibition [6, 8]	growth inhibition ([6]; at 50.0 µM)
O=C(Cl)C(c1ccccc1)(c1ccccc1)c1ccccc1	-3%	98% (active)	98.2% (active)	14%	97% (active)	95.1% (active)	-10%	98% (active)	97.8% (active)	18%	98% (active)	92% (active)	10%	98% (active)	94.7% (active)	-8%	99% (active)	96.3% (active)
CCCC(/C=N/N=C(N)N)=N\N=C(N)N	-24%	-8%	-24.1%	-11%	4%	-8.95%	-1%	-30%	-14.3%	10%	0%	-33.1%	-12%	-2%	-8.95%	4%	-1%	-10.6%
C=CCc1cc(Cl)ccc1O	1%	51%	37.6%	-2%	27%	79% (active)	1%	40%	83.5% (active)	1%	14%	61.2%	0%	19%	38.7%	1%	51%	36.4%
O=C(C=P(c1ccccc1)(c1ccccc1)c1ccccc1)c1ccc(Cl)cc1	5%	98% (active)	98.8% (active)	12%	99% (active)	99.2% (active)	19%	99% (active)	99% (active)	-10%	98% (active)	98.7% (active)	16%	99% (active)	98.5% (active)	-16%	99% (active)	99% (active)
CN1CCN=C1c1ccc(NC(=O)Nc2ccc(NC(=O)Nc3ccc(C4=NCCN4C)cc3)cc2)cc1	-1%	80% (active)	84.8% (active)	-15%	85% (active)	86.5% (active)	-15%	74% (active)	90% (active)	-10%	61%	50.8%	-2%	83% (active)	92% (active)	1%	83% (active)	93.8% (active)
Nc1cccc2cccnc12	31%	72% (active)	89.3% (active)	8%	14%	27%	18%	48%	78.4% (active)	4%	6%	18.4%	-3%	-4%	12.6%	29%	66%	91% (active)
CCc1n[nH]c(CC)c1CCCCCCOc1ccc(OC)cc1Cl	-8%	60%	83.8% (active)	-15%	77% (active)	92.4% (active)	-3%	73% (active)	92.2% (active)	-28%	76% (active)	89.7% (active)	-8%	83% (active)	89.2% (active)	-11%	73% (active)	93.7% (active)
O=C(C(/C=N/C(=S)NCc1ccccc1)=C(/O)c1ccccc1)c1ccccc1	6%	86% (active)	98.8% (active)	-1%	69%	98% (active)	3%	61%	98.2% (active)	-9%	87% (active)	97.7% (active)	2%	97% (active)	98.3% (active)	12%	71% (active)	98.7% (active)
CC(C)(C)C1=CC(N2CCCCC2)(C(C)(C)C)C=C(C(C)(C)C)C1=O	0%	55%	93.8% (active)	-2%	64%	91.8% (active)	3%	77% (active)	95.3% (active)	-3%	30%	65.3%	-6%	35%	81.2% (active)	0%	73% (active)	94.8% (active)
COc1ccc(C(c2c(O)c3ccccc3oc2=O)N2CCOCC2)cc1 (configuration not stated)	-30%	-14%	-8.2%	-10%	-6%	-3.1%	-13%	-29%	-34.9%	-19%	-17%	76.5% (active)	-14%	22%	-14%	-34%	-30%	-12%
Nc1ccc(C(=O)N/N=C\c2cccc3ccccc23)cc1	0%	-2%	61.8%	-3%	13%	60.6%	0%	0%	88.9% (active)	-4%	3%	34.4%	6%	22%	50.8%	-1%	21%	89.3% (active)
COc1ccc(-c2c(-c3ccccc3)c(C)nc3nc(SC)nc(SC)c23)cc1OC	24%	95% (active)	95% (active)	0%	96% (active)	95% (active)	12%	97% (active)	94.2% (active)	-2%	92% (active)	94.7% (active)	-20%	94% (active)	94.6% (active)	2%	96% (active)	94.6% (active)
O=S(O)CCCCCSSc1ccc(Cl)cc1	3%	81% (active)	98% (active)	9%	100% (active)	95.8% (active)	5%	97% (active)	98.8% (active)	-2%	97% (active)	98.2% (active)	25%	99% (active)	99% (active)	8%	97% (active)	98.2% (active)
O=C(CC(=O)c1cc(Cl)ccc1O)c1cccnc1	2%	95% (active)	68%	2%	49%	17.9%	1%	91% (active)	49.9%	7%	49%	-21.1%	4%	94% (active)	-16.1%	2%	99% (active)	47%
CC(=O)SC(SC(C)=O)SC(C)=O	11%	93% (active)	93.9% (active)	0%	98% (active)	93.1% (active)	15%	94% (active)	93.1% (active)	20%	97% (active)	89.6% (active)	29%	99% (active)	92% (active)	16%	99% (active)	90.5% (active)
CCCCCCC/C=C\C(=O)O	0%	13%	35.5%	4%	32%	17.9%	1%	38%	33.6%	4%	25%	38.9%	5%	23%	6.4%	1%	36%	74.5% (active)
N#Cc1c(-c2ccc(Cl)c(Cl)c2)c(-c2ccc(Cl)c(Cl)c2)nn(CC(=O)O)c1=O	-2%	98% (active)	38.1%	-2%	100% (active)	46.6%	2%	98% (active)	50.7%	-3%	99% (active)	14.3%	-3%	99% (active)	34.2%	0%	99% (active)	69.1%
Cc1[nH]n(C(N)=S)c(=O)c1N=Nc1ccc([N+](=O)[O-])cc1	-19%	35%	91.5% (active)	-4%	27%	51.2%	-4%	66%	88.2% (active)	-13%	33%	7.5%	-12%	54%	51.8%	-6%	48%	93.4% (active)
CCN(CC)CCOc1ccc(-c2cc(-c3ccccc3)nc(N)n2)cc1	49%	98% (active)	76.5% (active)	58%	99% (active)	79.5% (active)	44%	91% (active)	85.2% (active)	73% (active)	93% (active)	59.3%	58%	92% (active)	81.3% (active)	55%	99% (active)	77.8% (active)
